From ChEMBL document CHEMBL4513146, “CO-ADD screening of Karazin Kharkiv National University (Ukraine) compounds”
Potency and affinity values are given separately.

System: Klebsiella pneumoniae
Conditions: Concentration 32 ug.mL-1;; ASSAY_TEST Inhibition of Bacterial Growth; detection method Absorption (OD600); MEDIA CAMHB; plate type 384well; NBS; CORNING #3640; time 18 hr

Question: With `COc1cccc(NC(=O)Cn2nc3c(N4CCCC4)nccn3c2=O)c1` as the molecule, how does the Inhibition read?
Answer: 8.57%

Question: How did the Inhibition turn out when `COc1cc(OC)c(NC(=O)Cn2nc3c(Oc4ccc(C)cc4)nccn3c2=O)cc1Cl` was run?
Answer: 2%

Question: Which Inhibition does the source give for `Cc1ccc(C)c(NC(=O)Cn2nc3ccc(-c4ccc(C)c(C)c4)nn3c2=O)c1` here?
Answer: -9.48%

Question: With `Cc1cccc(Oc2nccn3c(=O)n(CC(=O)N4CCN(c5ccc(F)cc5)CC4)nc23)c1C` as the molecule, how does the Inhibition read?
Answer: 7.83%

Question: Which Inhibition does the source give for `COc1ccc(-c2cc3c4nn(CC(=O)Nc5c(C)cccc5C)c(=O)n4ccn3n2)cc1` here?
Answer: 9.85%

Question: With `Cc1ccc(-c2cc3c4nn(CC(=O)Nc5ccc6c(c5)OCO6)c(=O)n4ccn3n2)cc1` as the molecule, how does the Inhibition read?
Answer: 10%

Question: Which Inhibition does the source give for `CCOc1ccc(NC(=O)Cn2nc3c(Oc4ccc(C)cc4)nccn3c2=O)cc1` here?
Answer: 5.41%

Question: Which Inhibition does the source give for `COc1cccc(CNC(=O)CSc2nnc3c(=O)n(-c4ccccc4)ccn23)c1OC` here?
Answer: 8.24%

Question: Which Inhibition does the source give for `Cc1cc(C)cc(Nc2nc(C)cc3nn(CC(=O)Nc4cc(F)cc(F)c4)c(=O)n23)c1` here?
Answer: 13.54%

Question: `Cc1ccc(Oc2nccn3c(=O)n(CC(=O)Nc4cccc(Br)c4)nc23)cc1` was tested. Which Inhibition did it give?
Answer: 11.55%

Question: For `CC(C)NC(=O)CCn1c(=O)c2ccccc2n2c(=O)n(CC#N)nc12`, which Inhibition is on record?
Answer: 10.9%

Question: `CCOc1ccc(C(=O)CSc2nnc3c(=O)n(-c4ccc(C)c(C)c4)ccn23)cc1` was tested. Which Inhibition did it give?
Answer: 1.39%

Question: With `COc1ccc(NC(=O)Cn2nc3ccc(Sc4ccccc4)nn3c2=O)cc1` as the molecule, how does the Inhibition read?
Answer: 3.54%

Question: `CC(C)c1nnc2c(SCC(=O)N3CCN(c4ccccc4F)CC3)nc3ccccc3n12` was tested. Which Inhibition did it give?
Answer: 4.71%

Question: `Cc1ccc(-c2cc3c4nn(CC(=O)Nc5ccccc5F)c(=O)n4ccn3n2)cc1C` was tested. Which Inhibition did it give?
Answer: 6.53%

Question: With `Cc1cc2nn(CC(=O)Nc3cccc(C)c3C)c(=O)n2c(Nc2ccc(C)c(F)c2)n1` as the molecule, how does the Inhibition read?
Answer: 16.72%

Question: How did the Inhibition turn out when `Cc1cc2nn(CC(=O)N3CCCc4ccccc43)c(=O)n2c(Nc2ccc(F)cc2)n1` was run?
Answer: 10.84%

Question: `CSc1ccc(CNC(=O)Cn2nc3c(N4CC(C)CC(C)C4)nccn3c2=O)cc1` (stereo not given) was tested. Which Inhibition did it give?
Answer: 6.58%

Question: For `CCOc1ccc(NC(=O)Cn2nc3c(N4CCCC(C)C4)nccn3c2=O)cc1` (stereo not given), which Inhibition is on record?
Answer: 13.07%

Question: Which Inhibition does the source give for `Cc1cc(C)cc(N(Cc2ccccc2F)S(=O)(=O)c2cccn3c(C)nnc23)c1` here?
Answer: 2.04%

Question: `O=C(CSc1nnc2c(=O)n(-c3ccccc3)ccn12)Nc1cc(F)ccc1F` was tested. Which Inhibition did it give?
Answer: -0.92%

Question: With `COc1cccc(-c2nc(CSc3nc4ccccc4n4c(C)nnc34)c(C)o2)c1OC` as the molecule, how does the Inhibition read?
Answer: 8.41%

Question: Which Inhibition does the source give for `O=C(NCc1ccccc1)c1ccc2nn(CC(=O)N3CCN(c4ccc(F)cc4)CC3)c(=O)n2c1` here?
Answer: -0.37%

Question: For `CN(C)C(=O)CSc1nnc2c(=O)n(-c3ccc(F)cc3)ccn12`, which Inhibition is on record?
Answer: 10.89%

Question: For `CCOc1ccc(NC(=O)Cn2nc3c(Sc4cccc(F)c4)nccn3c2=O)cc1`, which Inhibition is on record?
Answer: -0.38%

Question: How did the Inhibition turn out when `Cc1cccc(N(Cc2ccccc2)S(=O)(=O)c2cccn3c(C)nnc23)c1` was run?
Answer: 11.16%

Question: Which Inhibition does the source give for `Cc1ccc(Nc2cc(C)n3c(=O)n(Cc4cc(=O)n5ccccc5n4)nc3n2)cc1F` here?
Answer: 9.15%

Question: With `Cc1ccc(NC(=O)Cn2nc3ccc(SC(C)(C)C)nn3c2=O)c(C)c1` as the molecule, how does the Inhibition read?
Answer: 14.3%

Question: Which Inhibition does the source give for `Cc1ccc(Sc2nccn3c(=O)n(CC(=O)N4CCN(c5ccccc5)CC4)nc23)c(C)c1` here?
Answer: 2.5%

Question: `O=C(Cn1nc2c(Sc3ccccc3)nccn2c1=O)Nc1cc(F)ccc1F` was tested. Which Inhibition did it give?
Answer: -2.16%

Question: With `COc1ccc(C(=O)CSc2nnc3c(=O)n(-c4ccc(F)c(F)c4)ccn23)cc1` as the molecule, how does the Inhibition read?
Answer: 16.31%

Question: For `Cc1cc(C)c(NC(=O)Cn2nc3c(Sc4ccccc4)nccn3c2=O)c(C)c1`, which Inhibition is on record?
Answer: -3.36%

Question: How did the Inhibition turn out when `CSc1cccc(NC(=O)Cn2nc3ccc(-c4ccccc4)nn3c2=O)c1` was run?
Answer: -3.17%

Question: With `Cc1ccc(F)cc1NC(=O)CSc1nc2ccccc2n2c(C(C)C)nnc12` as the molecule, how does the Inhibition read?
Answer: 9.62%

Question: `Cc1ccc(NC(=O)CSc2nc3ccccc3n3cnnc23)c(C)c1` was tested. Which Inhibition did it give?
Answer: 0.98%

Question: How did the Inhibition turn out when `Cc1ccc(-c2cc3c4nn(CC(=O)Nc5ccc(Cl)cc5)c(=O)n4ccn3n2)cc1C` was run?
Answer: -7.29%

Question: Which Inhibition does the source give for `Cc1nnc2c(SCC(=O)Nc3cccc(Br)c3)nc3ccccc3n12` here?
Answer: 10.33%

Question: For `COc1ccc(-n2ccn3c(=O)n(Cc4ccccc4Cl)nc3c2=O)cc1Cl`, which Inhibition is on record?
Answer: 3.5%

Question: With `COc1cc(NC(=O)C(C)Sc2nnc3c(=O)n(-c4cccc(OC)c4)ccn23)cc(OC)c1` (stereo not given) as the molecule, how does the Inhibition read?
Answer: 2.2%

Question: Which Inhibition does the source give for `COc1ccc(NC(=O)C(C)Sc2nnc3c(=O)n(-c4ccccc4)ccn23)cc1` (stereo not given) here?
Answer: 12.19%
